Screens as filed in PubChem.
aSyn UTR inh = 5' untranslated region of α-synuclein, MLPCN primary screen; alpha-synuclein 5'UTR reporter, inhibitor activity; inhibition, % (tested at 7.5 µM); actives 0.82% (n = 300,000); in the data active = inhibition above about 60%; inconclusive = no clear call, values can overlap the other calls;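 note: H4 neuroglioblastoma cells stably carrying SNCA 5'UTR luciferase fusion; 0% = DMSO wells and 100% = positive control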
IEC-6 cytotox = IEC-6 cytotoxicity, counter-screen for KLF5 inhibitors; luminescence viability; actives 0.78% (n = 290,000); inhibition, % at 5 µM; in the data active = inhibition above about 22%;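 note: 0% = plate median of test compound wells and 100% = cytotoxic reference compound wells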
APP transl inh = APP translation inhibition; inhibition, % at 2 µM; AID 1285; actives 0.82% (n = 190,000); SH-SY5Y APP 5'UTR-luciferase reporter, luminescence;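 active = inhibition above a set limit, derived from the sample mean plus 3 SD, cut at about 45% in these data; inconclusive = one replicate passes the limit while the other fails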
Ba/F3 V617F tox = loss of viability in JAK2V617F-driven Ba/F3 cells; Ba/F3 EpoR-JAK2V617F viability, ATP luminescence; inhibition, % at 5.6 µM; actives 1.1% (n = 220,000); AID 1446;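 active = inhibition above the campaign mean plus 3 SD over all tested compounds, cut at about 24% in these data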;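 note: cytokine-independent growth of Ba/F3 cells driven by EpoR plus mutant JAK2; 0% = DMSO-treated cells and 100% = JAK inhibitor I control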
KLF5 inh = inhibitors of KLF5 expression; inhibition, % at 5 µM; AID 1700; DLD-1 KLF5 promoter-luciferase reporter, luminescence; actives 0.23% (n = 290,000);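 active = inhibition above a per-plate limit of that plate's mean compound inhibition plus 3 SD, cut at about 60% in these data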;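 note: 0% = DMSO wells and 100% = LY294002 at 200 µM; higher means less KLF5 promoter-driven luciferase light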
BaF3 tox = reduces parental Ba/F3 cell viability, JAK2V617F counter-screen | CellTiter-Glo ATP luminescence | inhibition, % at 5.6 µM | actives 1.1% (n = 220,000) | AID 1486;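 active = inhibition above a per-campaign cutoff, the mean inhibition of all tested compounds plus 3 SD, cut at about 27% in these data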;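 note: 0% = DMSO wells and 100% = JAK Inhibitor I control wells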
The depositor's hits bear a star; u = inconclusive; x = no result shown. Rows were chosen to be rich in hits. Some 2.1% of all compounds tested hit in one or more screens of this group.

SMILES	aSyn UTR inh	IEC-6 cytotox	APP transl inh	Ba/F3 V617F tox	KLF5 inh	BaF3 tox
O=[N+]([O-])c1cc(-c2ncccn2)c([N+](=O)[O-])s1	-20	5	76*	4	2	2
CC(C)=CCc1c(O)cc2oc3c(CC=C(C)C)c(O)c(O)c(CC=C(C)C)c3c(=O)c2c1O	62*	x	x	x	x	x
COC(=O)c1sccc1-c1ccc(/C=N/OC(=O)c2cccs2)o1	0	0	x	-2	-29	-3
Cc1ccc(-c2nc(NCCCO)c3ccccc3n2)cc1	21	4	x	x	2	x
COc1ccc(Cl)cc1NC(=O)C1CCCN(S(C)(=O)=O)C1 (centres undefined)	-4	9	x	x	-11	x
COc1ccc(CNC(=O)CSc2nnc(NC(=O)c3ccccc3F)s2)cc1	-69	1	x	x	-152	x
COc1ccc(C(=O)Nc2nc3ccccc3s2)cc1	67*	-6	x	x	3	x
CCCC(=O)NC(=S)Nc1cccc(-c2nc3ncccc3o2)c1	12	0	-20	-1	-26	79*
COc1ccc(CNC(=O)CSc2nnnn2-c2ccccc2)cc1	13	-4	-11	-1	-27	10
COCC(C)n1c(SCc2nc3ccccc3c(=O)[nH]2)nc2ccccc2c1=O (centres undefined)	37	34*	-11	4	-22	7
Cc1cc2nc(N=C(N)N)nc(C)c2cc1C	x	15	-47	73*	21	65*
CSc1cccc(NC(=O)C2CCCN(c3ncnc4c3nc3n4CCCCC3)C2)c1 (centres undefined)	7	3	x	x	-27	x
Cc1ccc(NC(=O)Nc2cc(S(C)(=O)=O)ccc2Cl)cc1	-77	-1	x	2	-55	-3
CC(=O)Nc1ccc(S(=O)(=O)N2CCN(C(=O)c3ncoc3-c3ccccc3)CC2)cc1	14	4	x	x	8	x
CC(=O)c1c(C)[nH]c(C(=O)Nc2nc(-c3ccc(Cl)cc3)cs2)c1C	8	-8	-7	-3	-20	3
CCOC(=O)N1CCN(c2ncnc3c2[nH]c2ccc(F)cc23)CC1	-7	9	-19	23	-14	42*
CN1/C(=C/C(=O)c2nc(S(C)(=O)=O)ncc2Cl)C(C)(C)c2ccccc21	u	-4	57*	87*	-30	92*
CCC(C)n1cnc2c(=O)oc3ccccc3c21 (centres undefined)	20	11	88*	2	-11	5
COC(=O)c1cccc(NC(=O)c2onc3c2CCCC3)c1	79*	6	-99	2	-165	6
CC(C)CC(=O)NC(c1ccccc1Cl)c1c(O)ccc2ccccc12 (centres undefined)	-21	-7	-2	2	-24	7
Cc1nc2ccc(NS(=O)(=O)c3ccc4c(c3)OCCO4)cc2s1	-2	14	-11	42*	-41	53*
CCN(c1ccccc1)S(=O)(=O)c1ccc(OC)c(NC(=O)CN(C)C)c1	-8	-2	0	12	-14	33*
Oc1ccc(N=Nc2ccc3c(c2)OCCO3)c(O)c1	62*	1	x	1	-22	0
CCCCCCCC[n+]1c(C)n(-c2ccccc2)c2ccc(NC(C)=O)cc21	-10	9	-9	87*	7	74*
CCOC(=O)N1CCN(C(=O)c2cn(C)c3ccc(S(=O)(=O)N4CCC(C)CC4)cc3c2=O)CC1	0	2	7	-2	-12	4
SMILES	aSyn UTR inh	IEC-6 cytotox	APP transl inh	Ba/F3 V617F tox	KLF5 inh	BaF3 tox
CC[N+](CC)(CC#Cc1ccccc1)CC#Cc1ccccc1	-12	3	x	89*	-19	67*
O=C(N/N=C/c1cccc([N+](=O)[O-])c1)c1cnccn1	-6	3	5	0	-12	4
COc1cc2ccccc2cc1C(=O)Nc1sc2c(c1C(N)=O)CCN(C(C)C)C2	102*	15	x	x	-11	x
COCCCNS(=O)(=O)c1cc2c3c(c1)C(C)C(=O)N3CCC2 (centres undefined)	-11	3	x	x	-6	x
Cc1c(C)n2c(SCC(=O)NCc3ccc4c(c3)OCO4)nnc2[nH]c1=O	15	x	x	x	x	x
COc1cccc(NC(=O)COc2coc(CN3CCc4ccccc4C3)cc2=O)c1	-10	x	x	x	x	x
